Values joined by “and” are separate entries in the source; they are usually repeats but may differ in a detail not shown here. Equal values may be shown once. Records with an inconclusive call do not appear. Where a call stands in place of a potency, no number is given. Active and inactive are the calls of the source. Calls follow the shape of the dose curve; as a rule, active = well fitted cell-killing curve with a large enough effect; inconclusive = small, poorly fitted or top-dose-only effect; inactive = flat fitted curve, though single readings scatter.
Potency is read from the fitted curve at half-maximal effect.

The nature of one assay: qHTS of pediatric cancer cell lines to identify multiple opportunities for drug repurposing: Primary screen for BT-12 cells (AID 1347101). Also: nearly all actives have a fitted effect of over 25% in size. Particulars: BT-12 viability, CellTiter-Glo luminescence, 48 h; series mostly up to 57.3 µM. A digest of the protocol:
(§1)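 Cells (500-1,000/well) rested 5 h, then received compounds for 48 h; metabolically active cells were measured by CellTiter-Glo luminescence. Final concentrations spanned up to 46 µM (MIPE, 11-point) or 0.59 nM-46 µM (NPC, 8-point) in primary screens, 11-point in follow-ups.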
On to `O=C(NC(Cc1cc(=O)[nH]c2ccccc12)C(=O)O)c1ccc(Cl)cc1` (configuration not stated), for which the Potency entry is “inactive”.

As for `Cc1cccc(C#Cc2ccccc2)n1`, the Potency entry is “inactive”.

Turning to `O=Nc1c(-c2c(O)[nH]c3cc(Br)ccc23)[nH]c2ccccc12`, the Potency is 24.3 µM (active).

On to `COc1cc2c(N3CCN(C(=O)Nc4ccc(OC(C)C)cc4)CC3)ncnc2cc1OCCCN1CCCCC1`, for which the Potency was 24.3 µM (active).

As to `CCOC(=O)C(C)Oc1cccc2c(=O)n(CC(=O)Nc3ccc4c(c3)OCCO4)ccc12` (configuration not stated), the Potency result was “inactive”.

As for `CC[C@]1(O)C[C@H]2CN(CCc3c([nH]c4ccccc34)[C@@](C(=O)OC)(c3cc4c(cc3OC)N(C=O)[C@H]3[C@@](O)(C(=O)OC)[C@H](OC(C)=O)[C@]5(CC)C=CCN6CC[C@]43[C@@H]65)C2)C1`, the Potency is 15.3 nM (active) and 19.5 nM (active).

Turning to `CNC[C@H](O)c1ccc(O)c(O)c1`, the Potency entry is “inactive”.

Consider `O=C(CS(=O)Cc1ccco1)NCC=CCOc1cc(CN2CCCCC2)ccn1` (configuration not stated), for which the Potency entry is “inactive”.

Turning to `O=C(O)c1cccc(-c2noc(-c3ccccc3F)n2)c1`, the Potency result was “inactive”.

On to `O=C(O)CCNC(=O)c1ccc(N=Nc2ccc(O)c(C(=O)O)c2)cc1`, for which the Potency entry was “inactive”.

On to `COc1cc2c(cc1OC)C1CC(=O)C(CC(C)C)CN1CC2` (configuration not stated), for which the Potency result is “inactive”.

`COc1c(O)cc2c(c1O)[C@@H]1O[C@H](CO)[C@@H](O)[C@H](O)[C@H]1OC2=O`: the Potency entry is “inactive”.

For the compound `c1ccc2[nH]c(-c3cscn3)nc2c1`, the Potency result was “inactive”.

Regarding `O=C(NCCO[N+](=O)[O-])c1cccnc1`, the Potency entry was “inactive”.

A short description of another assay: qHTS of pediatric cancer cell lines to identify multiple opportunities for drug repurposing: Primary screen for Rh18 cells (AID 1347102). Also: nearly all actives have a fitted effect of over 65% in size. The conditions noted are these: Rh18 rhabdomyosarcoma viability, CellTiter-Glo luminescence, 48 h; series mostly up to 46 µM. In short, it runs like this:
as §1
A general note: Quantitative high-throughput screening tests each substance at several concentrations.
Consider `CCCOc1ccc2nc(NC(=O)OC)[nH]c2c1`, for which the Potency entry was “inactive”.

For `CCc1nc(N)nc(N)c1-c1ccc(Cl)cc1`, the Potency entry is “inactive”.

Turning to `Cc1ncc([N+](=O)[O-])n1CC(C)O` (configuration not stated), the Potency result is “inactive”.

`O=c1oc2cc(O)ccc2s1`: the Potency result is “inactive”.

As to `CCOC(=O)C1=C[C@@H](OC(CC)CC)[C@H](NC(C)=O)[C@@H](N)C1`, the Potency entry is “inactive”.

`Cc1cccc(-c2[nH]ncc2-c2ccc3ncccc3n2)n1`: the Potency entry is “inactive”.

Turning to `Cc1nccn1CC1CCc2c(c3ccccc3n2C)C1=O` (configuration not stated), the Potency result is “inactive”.

On to `Cc1cc(O)c2c(c1)C(=O)c1cc(O)cc(O)c1C2=O`, for which the Potency result was “inactive”.

As for `N=C(N=C(N)N)N1CCOCC1`, the Potency result is “inactive”.

On to `Nc1nc(N)c(N=O)c(OCC2CCCCC2)n1`, for which the Potency was 18.7 µM (active).

With `CCC(C)(Oc1ccc(C2(c3ccc(OC(C)(CC)C(=O)O)cc3)CCCCC2)cc1)C(=O)O` (configuration not stated), the Potency result is “inactive”.

`Cc1nc(-c2ccc(OCC(C)C)c(C#N)c2)sc1C(=O)O`: the Potency entry is “inactive”.

`Cn1c(NCCN(CCO)CCCc2ccc([N+](=O)[O-])cc2)cc(=O)n(C)c1=O`: the Potency entry was “inactive”.

For the compound `C=C(c1ccc(C(=O)O)cc1)c1cc2c(cc1C)C(C)(C)CCC2(C)C`, the Potency result is “inactive”.

Consider `Cc1c(OCC(F)(F)F)ccnc1CS(=O)c1nc2ccccc2[nH]1` (configuration not stated), for which the Potency result was “inactive”.

On to `S=c1nc[nH]c2nc[nH]c12`, for which the Potency result is “inactive”.

For `CN(C)[C@@H](CCOc1cccc2ccccc12)c1ccccc1`, the Potency result is “inactive”.

As for `O=C1c2c(O)cc(O)cc2OC(c2ccc(O)c(O)c2)C1O` (configuration not stated), the Potency entry was “inactive”.

As to `Cc1ccc(Nc2nccc(N(C)c3ccc4c(C)n(C)nc4c3)n2)cc1S(N)(=O)=O`, the Potency was 16.6 µM (active).

Regarding `C[C@H](Cn1cnc2c(N)ncnc21)OCP(=O)(O)O`, the Potency result is “inactive”.

`O=C(NC(Cc1cc(=O)[nH]c2ccccc12)C(=O)O)c1ccc(Cl)cc1` (configuration not stated): the Potency result was “inactive”.

For the compound `Cc1cccc(C#Cc2ccccc2)n1`, the Potency result is “inactive”.

`O=Nc1c(-c2c(O)[nH]c3cc(Br)ccc23)[nH]c2ccccc12`: the Potency was 18.7 µM (active).

On to `CCOC(=O)C(C)Oc1cccc2c(=O)n(CC(=O)Nc3ccc4c(c3)OCCO4)ccc12` (configuration not stated), for which the Potency result is “inactive”.

Turning to `CC[C@]1(O)C[C@H]2CN(CCc3c([nH]c4ccccc34)[C@@](C(=O)OC)(c3cc4c(cc3OC)N(C=O)[C@H]3[C@@](O)(C(=O)OC)[C@H](OC(C)=O)[C@]5(CC)C=CCN6CC[C@]43[C@@H]65)C2)C1`, the Potency entry was “inactive”.

Turning to `CNC[C@H](O)c1ccc(O)c(O)c1`, the Potency entry was “inactive”.

As for `O=C(CS(=O)Cc1ccco1)NCC=CCOc1cc(CN2CCCCC2)ccn1` (configuration not stated), the Potency result is “inactive”.

On to `O=c1ccc2ccc(O)c(O)c2o1`, for which the Potency entry is “inactive”.

In the case of `O=C(O)c1cccc(-c2noc(-c3ccccc3F)n2)c1`, the Potency entry is “inactive”.

In the case of `Cc1cccc(CN2CCN(C(c3ccccc3)c3ccc(Cl)cc3)CC2)c1` (configuration not stated), the Potency result is “inactive”.

Take `O=C(O)CCNC(=O)c1ccc(N=Nc2ccc(O)c(C(=O)O)c2)cc1`: the Potency entry is “inactive”.

Turning to `COc1cc2c(cc1OC)C1CC(=O)C(CC(C)C)CN1CC2` (configuration not stated), the Potency result is “inactive”.

On to `Nc1nc(Cl)nc2c1ncn2[C@H]1C[C@H](O)[C@@H](CO)O1`, for which the Potency entry is “inactive”.

Source of the values: PubChem BioAssay (NCATS).
